Shiga inhibitor: Shiga toxin inhibition; Vero cells, Shiga toxin protein synthesis inhibition reporter; inhibition, % at 38.7 µM; 9.2% of 290,000 active; in the data active = inhibition mostly above about 28%, no sharp cut-off; inactive = mostly below about 43%; also: 0% is about no effect
TbPYK inhibitor: T. brucei pyruvate kinase inhibition; TbPYK enzyme, Kinase-Glo Plus ATP luminescence, 45 min; AID 624173; 0.12% of 410,000 active; Potency, µM (highest dose often 76.8 µM), inactives show at the top dose activity, negative = inhibition, most hits filed as inhibitors; Q57TT1; also: potency is read from the fitted curve at half-maximal effect; % is scaled to controls: 0 for no effect and ±100 for the full control effect; nearly all actives have a fitted effect of over 50% in size
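Luminescence from Kinase-Glo Plus, added after a 45-minute room-temperature reaction, served as the end-point read-out. The enzyme and substrate were preincubated with compound before ADP (130 uM final) initiated turnover. Concentration-effect curves came from normalized qHTS data.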
CHX counter: affects cycloheximide protein synthesis inhibition readout, counter-screen. cell reporter, cycloheximide protein synthesis inhibition counterscreen. max response, %. 12% of 300,000 active; in the data active = max response mostly above about 13%, no sharp cut-off; inactive = mostly below about 14%; also: read at 38.3 µM for the half of the compounds with a filed dose; 0% is about no effect
Giardia FBPA inh: inhibitors of Giardia lamblia fructose-1,6-bisphosphate aldolase. A8B2U2. purified Giardia FBPA. Potency, µM (highest dose often 59.6 µM), without a hit: at the highest dose activity, negative = inhibition, usual class: inhibitors. 0.71% of 290,000 active. AID 2451; also: potency is read from the fitted curve at half-maximal effect; % is scaled to controls: 0 for no effect and ±100 for the full control effect; nearly all actives have a fitted effect of over 55% in size
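40 nM FBPA preincubated 10 min at RT with compound (up to 57.5 uM final), then substrate plus GAPDH/TPI/NAD/arsenate coupling and diaphorase/resazurin added. Fluorescence read after 20 min at RT, 525/598 nm.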
RE007 growth inh: less growth of the S. pombe RE007 Vpr strain. S. pombe RE007 Vpr strain, BacTiter-Glo ATP luminescence, 24 h. Potency, µM (series often up to 92.2 µM), for the others: at the top dose activity change, negative = less growth, actives largely listed as inhibitors. 0.21% of 360,000 active. AID 651644; active = well fitted falling curve with a large enough effect; inconclusive = small, poorly fitted or top-dose-only effect; inactive = no such curve, though single readings can be large or run the other way; also: potency is read from the fitted curve at half-maximal effect; % is scaled to controls: 0 for no effect and ±100 for the full control effect; nearly all actives have a fitted effect of over 50% in size
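Fission yeast RE007 carrying one integrated HIV-1 vpr copy, seeded at OD 0.01 in PMG+AL medium with 23 nL pinned compound. Grown 24 h at 30 degrees; viability read by BacTiter-Glo luminescence after 5 min.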
LmPK inh: blocks Leishmania mexicana pyruvate kinase activity; Potency, µM (highest dose often 57.5 µM), for the others: at the top dose activity change, negative = inhibition, hits mostly inhibitors; 0.37% of 290,000 active; purified LmPK, Kinase-Glo ATP luminescence, 1 h; Q27686; also: potency is read from the fitted curve at half-maximal effect; % is scaled to controls: 0 for no effect and ±100 for the full control effect
Target sequence (Q27686 whole entry, looked up): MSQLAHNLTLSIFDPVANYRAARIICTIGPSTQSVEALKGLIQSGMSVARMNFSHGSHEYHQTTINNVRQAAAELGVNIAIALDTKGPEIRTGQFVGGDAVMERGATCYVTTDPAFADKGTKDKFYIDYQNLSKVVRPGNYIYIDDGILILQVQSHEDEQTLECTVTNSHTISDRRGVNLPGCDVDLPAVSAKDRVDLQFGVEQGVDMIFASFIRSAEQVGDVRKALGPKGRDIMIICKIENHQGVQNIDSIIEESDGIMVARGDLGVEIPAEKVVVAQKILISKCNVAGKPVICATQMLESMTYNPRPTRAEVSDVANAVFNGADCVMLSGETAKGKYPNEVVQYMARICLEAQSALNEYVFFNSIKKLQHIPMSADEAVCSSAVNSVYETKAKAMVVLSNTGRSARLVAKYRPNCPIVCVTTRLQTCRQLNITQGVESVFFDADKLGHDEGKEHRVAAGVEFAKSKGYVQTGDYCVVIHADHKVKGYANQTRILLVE
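Purified LmPK (0.1 nM) with 0.5 mM PEP and 0.1 mM ADP in imidazole buffer pH 7.2 with MgCl2/KCl, 1 h at room temperature. ATP formed was read by luciferase luminescence and normalized to no-enzyme and uninhibited controls.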
Starred values were filed as active, the others as inactive; [ ] = remark or other dose. Many of the other results were omitted from the sample, so hits are more common in it than they were. Unless noted, calls follow the shape of the dose curve; as a rule, active = well fitted curve in the direction sought with a large enough effect; inconclusive = small, poorly fitted or top-dose-only effect, or another doubt; inactive = no such curve, though single readings can be large; an effect the other way counts as inactive or inconclusive.

`Cc1ccc(-c2noc(CCC(=O)NC3CC3)n2)cc1` gave Shiga inhibitor 43, TbPYK inhibitor 1%, CHX counter 20*, Giardia FBPA inh 0%, RE007 growth inh 5% and LmPK inh -4%.
Cc1ccc(Cl)cc1N1CCN(C(=O)CCCn2c(=O)[nH]c3ccc(Br)cc3c2=O)CC1 was read as TbPYK inhibitor -2%.
Screening COC(=O)c1c(C)sc(-c2c(-c3ccc(OC)c(F)c3)[nH]c3c2c(=O)n(C)c(=O)n3C)c1O returned TbPYK inhibitor 0%.
Cc1cc2[nH]c(=O)cc(-c3ccccc3)n2n1 was read as Shiga inhibitor 47, TbPYK inhibitor -4%, CHX counter 17*, Giardia FBPA inh inconclusive, RE007 growth inh -6% and LmPK inh 0%.
`COc1ccc(C(=O)/C=C/Nc2ccc(NC(C)=O)cc2)cc1OC` gave Shiga inhibitor 22, TbPYK inhibitor 1%, CHX counter 0, Giardia FBPA inh -8%, RE007 growth inh -27% and LmPK inh 1%.
`CC(CCc1ccccc1)NC(=O)CN1CCN(c2ccccc2)CC1` (centres undefined) gave Shiga inhibitor -4, TbPYK inhibitor 6%, CHX counter -4, Giardia FBPA inh 7%, RE007 growth inh -3% and LmPK inh 10%.
For Cc1ccc(Cl)cc1N1CCN(C(=O)c2cccn2-c2nnc(N3CCCC3)s2)CC1 the results were TbPYK inhibitor -8%[15.4 µM].
CC(=O)Nc1cccc(NC(=O)c2cccc3cccnc23)c1 was read as Shiga inhibitor 32, TbPYK inhibitor 4%, CHX counter 19*, Giardia FBPA inh -2%, RE007 growth inh -4% and LmPK inh 3%.
For Cc1[nH]c(C)c(C(=O)/C=C/c2ccc([N+](=O)[O-])cc2)c1C the results were Shiga inhibitor 129*, TbPYK inhibitor 2%, CHX counter 60*, Giardia FBPA inh -5%, RE007 growth inh -16% and LmPK inh -3%.
Screening N#CCSc1nc2c(cc1C#N)CCCC2 returned Shiga inhibitor 57, TbPYK inhibitor -8%, CHX counter 30*, Giardia FBPA inh 8%, RE007 growth inh 7% and LmPK inh 2%.
For COc1ccc(CNC(=O)NC2CCCCC2)cc1 the results were Shiga inhibitor 33*, TbPYK inhibitor 11%, CHX counter 26*, Giardia FBPA inh -1%, RE007 growth inh 14% and LmPK inh -1%.
COc1cccc(OCc2cc(C(=O)N(C)Cc3nc4ccccc4[nH]3)no2)c1 was read as Shiga inhibitor 125*, TbPYK inhibitor 0%, CHX counter 38*, RE007 growth inh 9% and LmPK inh 4%.
CC(=O)Oc1ccccc1Cn1c(C)c(C(=O)NCc2ccccc2C(F)(F)F)sc1=O was read as TbPYK inhibitor 2% and RE007 growth inh 1%[18.4 µM].
`CCN(CC)C(=N)/C(C#N)=N/Nc1ccc(C)cc1` gave Shiga inhibitor 87*, TbPYK inhibitor 0%, CHX counter 44*, Giardia FBPA inh -23%, RE007 growth inh -19% and LmPK inh -3%.
For O=C(N/N=C/c1cccnc1)c1ccco1 the results were Shiga inhibitor 66*, TbPYK inhibitor 0%, CHX counter 26*, Giardia FBPA inh 4%, RE007 growth inh -16% and LmPK inh -9%.
Screening CCOc1ccc(CCNC(=O)c2nn(C)c3c2CSc2ccccc2-3)cc1 returned TbPYK inhibitor 4%.
For Cc1ccc(-c2csc3ncnc(SCC(=O)c4ccc5c(c4)OCCO5)c23)cc1 the results were Shiga inhibitor -15, TbPYK inhibitor 1%, CHX counter -3, Giardia FBPA inh 18%, RE007 growth inh -9% and LmPK inh 0%.
